Results: PMC4336329 (PLoS ONE, 2015)
In all, about 310,000 compounds went through this assay and about 14,000 (4.5%) showed an effect of 50% or more. Effects have a minus sign here. This is one part of a sample in which strong results are shown more often than they occur.

biological target: human ether-à-go-go-related gene (hERG) potassium channel (human, UniProt Q12809); experiment: primary screen, population patch clamp on CHO cells stably expressing hERG; higher = less effect of the substance
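Also: peak tail current of the secondary pulse compared with the same well before compound.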

Chain of human ether-à-go-go-related gene (hERG) potassium channel (Q12809 whole entry, looked up): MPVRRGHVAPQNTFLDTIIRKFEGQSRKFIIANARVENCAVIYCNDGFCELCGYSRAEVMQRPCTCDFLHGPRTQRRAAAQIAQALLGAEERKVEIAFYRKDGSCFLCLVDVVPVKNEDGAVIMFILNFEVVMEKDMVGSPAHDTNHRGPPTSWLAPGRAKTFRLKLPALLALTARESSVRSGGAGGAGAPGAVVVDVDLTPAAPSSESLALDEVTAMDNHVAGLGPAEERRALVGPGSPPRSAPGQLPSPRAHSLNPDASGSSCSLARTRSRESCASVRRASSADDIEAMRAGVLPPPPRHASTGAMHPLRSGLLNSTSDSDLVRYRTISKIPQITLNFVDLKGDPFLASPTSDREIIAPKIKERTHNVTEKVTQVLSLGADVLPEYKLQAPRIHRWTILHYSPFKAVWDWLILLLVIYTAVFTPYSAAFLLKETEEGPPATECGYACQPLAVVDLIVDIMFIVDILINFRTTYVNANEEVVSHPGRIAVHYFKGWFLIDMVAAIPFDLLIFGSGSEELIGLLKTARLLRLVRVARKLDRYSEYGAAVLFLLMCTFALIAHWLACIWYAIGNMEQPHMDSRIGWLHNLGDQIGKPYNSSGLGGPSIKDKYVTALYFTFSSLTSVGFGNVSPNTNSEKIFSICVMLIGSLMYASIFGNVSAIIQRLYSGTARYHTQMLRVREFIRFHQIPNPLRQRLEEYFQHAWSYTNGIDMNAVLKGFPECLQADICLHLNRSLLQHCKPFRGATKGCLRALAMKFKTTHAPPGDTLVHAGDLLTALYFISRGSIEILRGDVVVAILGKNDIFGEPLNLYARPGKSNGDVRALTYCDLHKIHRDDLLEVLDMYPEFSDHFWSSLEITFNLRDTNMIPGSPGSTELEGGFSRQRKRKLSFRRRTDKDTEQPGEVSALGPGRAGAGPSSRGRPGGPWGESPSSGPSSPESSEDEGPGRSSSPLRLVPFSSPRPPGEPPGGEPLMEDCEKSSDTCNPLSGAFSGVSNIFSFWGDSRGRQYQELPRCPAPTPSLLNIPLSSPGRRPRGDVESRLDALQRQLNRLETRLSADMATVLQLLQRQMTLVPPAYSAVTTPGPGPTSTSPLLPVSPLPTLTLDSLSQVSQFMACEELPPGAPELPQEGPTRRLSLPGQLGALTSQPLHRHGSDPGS

In order of falling “hERG current change (%, negative = inhibition) at 10uM” value:
1. CN1CCN(CCCNC(=O)C2CCN(c3nnc(-n4cccc4)s3)CC2)CC1  20.2%
2. O=C(Nc1nc2ccccc2n1Cc1ccccc1)c1ccco1  20.2%
3. COc1cc2c(cc1OC)CN(C(=O)C(C)(C)C)CC2  17.6%
4. O=C(CC1C(=O)NCCN1Cc1ccccc1C(F)(F)F)NCCN1CCCCC1=O (centres unmarked)  16.9%
5. C#CCNC(=O)C1=C[C@@H](c2ccc(Br)cc2)C[C@@H](OCc2ccc(CO)cc2)O1  16.6%
6. O=C(Nc1ccccc1)c1cccn(Cc2ccccc2)c1=O  13.7%
7. C=CCO/N=C/C1C(=O)CC(C)(C)CC1=O  10.9%
8. C=CCn1cccc(C(=O)Nc2ccc(C)c(Cl)c2)c1=O  10%
9. CCCn1c(NC(=O)c2ccco2)nc2ccccc21  9.09%
10. CCn1c(NC(=O)C2CCCCC2)nc2ccccc21  8.36%
11. COc1ccc(CCNC(=O)COC(=O)COc2ccc(Cl)cc2)cc1OC  7.05%
12. COc1ccc(CCNCC(O)COc2c(C)cccc2C)cc1OC.O=C(O)C(=O)O (centres unmarked)  6.84%
13. CC(=O)c1csc(CS(=O)(=O)c2ccccn2)n1  5.4%
14. Cc1ccc(-c2cccc(OC(=O)c3ccccc3F)c2)cc1  5.02%
15. CCCCn1c(NC(=O)C2CCCCC2)nc2ccccc21  4.63%
16. Fc1cccc(Nc2nc3ccccc3n3cnnc23)c1  4.55%
17. COc1ccc(NC(=O)C2CCN(S(=O)(=O)c3ccc4[nH]c(=O)oc4c3)CC2)c(OC)c1  3.47%
18. Cc1cc2cc(CNC(=O)Nc3ccc(Cl)c(Cl)c3)ccc2n1C  2.71%
19. COc1ccc(NC(=O)COC(=O)CN2C(=O)NC(C)(C)C2=O)cc1  2.55%
20. Cl.N=c1ccn(Cc2cccc(Cl)c2)cc1  2.03%
21. COc1ccc(CCNCC(O)COc2cccc(C(C)=O)c2)cc1OC.O=C(O)C(=O)O (centres unmarked)  -0.028%
22. Cc1cc(C)nc(NC(=O)CSc2nn(C)c(=S)s2)n1  -0.37%
23. COc1cnn(-c2ccc([N+](=O)[O-])cc2)c(=O)c1Cl  -2.52%
24. O=C(CCc1ccccc1)Nc1ccccc1  -2.56%
25. O=C(NCCCN1CCc2ccccc2C1)C1CCN(S(=O)(=O)N2CCCC2)CC1  -2.78%
26. CC(C(=O)NC1CCCC1)N(C(=O)CS(=O)CC(=O)Nc1ccc(F)cc1)c1ccc2c(c1)OCCO2 (centres unmarked)  -3.58%
27. O=S(=O)(Cc1noc(-c2ccc(Cl)cc2)n1)Cc1ccco1  -4.77%
28. O=C(C1CCN(c2nnc(-n3cccc3)s2)CC1)N1CCCCC1  -6.55%
29. CCn1c(CS(=O)Cc2ccc(Cl)cc2Cl)nnc1SCc1c(Cl)cccc1Cl (centres unmarked)  -6.78%
30. C=CCn1cccc(C(=O)Nc2ccc(C)cc2)c1=O  -7.96%
31. Cc1noc(C)c1COC(=O)C1CC(O)CN1S(=O)(=O)c1ccc(Cl)cc1 (centres unmarked)  -8.48%
32. O=C(NCCCN1CCc2ccccc2C1)C1CCN(S(=O)(=O)N2CCC3(CC2)OCCO3)CC1  -12.4%
33. O=C(CCc1ccccc1)Nc1cccc(NC(=O)CCc2ccccc2)c1  -13.4%
34. O=C(C1CCN(c2nnc(-n3cccc3)s2)CC1)N1CCOCC1  -13.9%
35. CCCN1CCN(CCCNC(=O)C2CCN(c3nnc(-n4cccc4)s3)CC2)CC1  -14.4%
36. CCN1CCCC1CNC(=O)C(=O)Nc1ccccc1OC (centres unmarked)  -15%
37. COc1ccc(CCNC(=O)CCCOc2ccc(Cl)cc2)cc1OC  -15.3%
38. CCCn1c(NC(=O)C2CCN(C(=O)c3ccccc3C)CC2)nc2ccccc21  -16%
39. Cn1ncc(Cl)c(Oc2ccc(Cl)cc2)c1=O  -17%
40. CN(C)CCCn1c(NC(=O)C2CCCCC2)nc2ccccc21  -27.3%
41. O=C(NCc1ccccc1)c1cccn(Cc2ccccc2)c1=O  -29.3%
42. O=S(=O)(c1ccccc1)c1nc(-c2ccc(F)cc2)oc1NCC1CCCO1 (centres unmarked)  -34.6%
43. COc1ccc(CCNCC(O)COc2ccc(OC)cc2C(C)(C)C)cc1 (centres unmarked)  -38.8%
44. Cn1c(CS(=O)Cc2c(Cl)cccc2Cl)nnc1SCc1c(Cl)cccc1Cl (centres unmarked)  -45.1%
45. OC(CNCCc1ccc(C(F)(F)F)cc1)COc1ccc2ccccc2c1 (centres unmarked)  -46.5%
46. COc1ccc(CCNCC(O)COc2cccc(Br)c2)cc1 (centres unmarked)  -50%
47. O=C(NCCN1CCc2ccccc2C1)C1CCN(S(=O)(=O)N2CCCCC2)CC1  -53.8%
48. O=C(Nc1nc2ccccc2n1CCN1CCCCC1)c1ccco1  -54.8%
49. O=C(NCCCN1CCc2ccccc2C1)C1CCN(c2nnc(-n3cccc3)s2)CC1  -55.6%
50. O=C(Nc1ccncc1)c1cccn(Cc2ccccc2)c1=O  -55.8%
51. Cn1c(CS(=O)Cc2c(Cl)cccc2Cl)nnc1SCc1ccc(Cl)cc1 (centres unmarked)  -56.2%
52. O=C(CCc1ccccc1)Nc1ccncc1  -56.8%
53. O=C(Nc1nc2ccccc2n1CCN1CCCC1)C1CCCCC1  -58.6%
54. O=C(C1CCN(c2nnc(-n3cccc3)s2)CC1)N1CCc2ccccc2C1  -60.3%
55. O=C(Nc1nc2ccccc2n1CCN1CCCCC1)C1CCCCC1  -61.2%
56. COc1ccc(CCNCC(O)COc2cccc(Br)c2)cc1OC (centres unmarked)  -67.3%
57. Cn1ncc(Oc2ccc([N+](=O)[O-])cc2)c(Cl)c1=O  -71.2%
58. C=CCn1cccc(C(=O)Nc2ccc(C)c(C)c2)c1=O  -71.9%
59. COc1ccc(CCNCC(O)COc2ccc(Cl)cc2)cc1OC.Cl (centres unmarked)  -72.1%
